# The whole screen tested about 220,000 compounds, of which about 2,000 (0.91%) were called active. Another 2% or so got no clear call; they are omitted. The list is a sample of the results. Results with a measured potency or affinity are listed apart. Values without a mark were called inactive. Rule as the data show it: inconclusive = inhibition above about 80% without an active follow-up result; inactive = below that; test concentration not stated here.
# Experiment: M. tuberculosis H37Rv growth inhibitors, H37Rv strain (AID 1626);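 also: bacteria incubated seven days before Alamar blue readout; 0% = bacteria only wells and 100% = bacteria with antibiotic wells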
# Settings: active compounds read high, concentration not given here
row,Structure (SMILES),inhibition [%]
1,O=C1c2ccccc2C(Nc2ccc(S(=O)(=O)N3CCOCC3)cc2)N1Cc1ccco1 (stereo not given),-2.41
2,CC(CC(=O)N1CCN(c2ccc(C(F)(F)F)cn2)CC1)n1ccnc1 (stereo not given),1.81
3,O=C(Cc1ccc(-n2c(=O)c3sccc3n(CC(=O)Nc3ccccc3F)c2=O)cc1)NCc1ccco1,-10.9
4,COc1cc(OC)c2c(-c3ccccc3)cc(=O)oc2c1C(CC(=O)N1CCOCC1)c1ccc(N(C)C)cc1 (stereo not given),-7.25
5,COc1cc(C(CCN2CCCC2)c2c(OC)cc(OC)c3c(-c4ccccc4)cc(=O)oc23)cc(OC)c1OC (stereo not given),-3.05
6,COc1ccc(C(CC(=O)N2CCCC(C)C2)c2c(OC)cc(OC)c3c(-c4ccccc4)cc(=O)oc23)cc1 (stereo not given),-5.32
7,COc1cc(C(CCN2CCCC(C)C2)c2c(OC)cc(OC)c3c(-c4ccccc4)cc(=O)oc23)cc(OC)c1OC (stereo not given),71
8,O=C(Cc1c(Cl)cccc1Cl)Nc1cccc(S(=O)(=O)N2CCOCC2)c1,9.23
9,OC(COc1ccc(-c2ccccc2)cc1)CN1CCOCC1 (stereo not given),8.22
10,CCOc1ccccc1NC(=O)Cn1c(=O)oc2ccccc21,6.54
11,Cc1nn(-c2ccccn2)c2c1C(c1ccccc1Cl)C1=C(N2)c2ccccc2C1=O (stereo not given),5.6
12,Cc1nn(-c2ccccn2)c2c1C(c1c(F)cccc1Cl)C1=C(N2)c2ccccc2C1=O (stereo not given),8.57
13,Cc1cc(C)c(C#N)c(Oc2ccc(O)cc2)n1,8.87
14,O=C1C=C(c2cccs2)CC(c2cccs2)C1n1cnc([N+](=O)[O-])c1 (stereo not given),8.22
15,CC(=O)C1C(=O)C=C(c2cccs2)CC1c1ccccc1 (stereo not given),2.98
16,Cc1ccc(S(N)(=O)=O)c(C)c1N1CCCC1=O,-3.84
17,COc1ccc(-c2noc(CCC(=O)Nc3cccc(C)c3)n2)cc1,78.2
18,COc1ccc(-c2noc(CCC(=O)NCCCN3CCN(c4ccc(F)cc4)CC3)n2)cc1,8.36
19,Cc1ccc(-c2noc(CCC(=O)NCCCN3CCN(c4ccc(F)cc4)CC3)n2)cc1,-9.54
20,COc1cc(OC)c(NC(=O)CCc2nc(-c3ccc(C)cc3)no2)cc1Cl,-0.67
21,COc1ccc(-c2noc(CCC(=O)Nc3cc(Cl)c(OC)cc3OC)n2)cc1,14.3
22,COc1ccc(-c2noc(CCC(=O)Nc3cc(OC)ccc3OC)n2)cc1,3.07
23,COc1ccc(CCC(=O)Nc2ccc3c(c2)OCCO3)cc1,-2.09
24,Cc1ccc(-c2noc(CCC(=O)Nc3ccc4c(c3)OCO4)n2)cc1,67.5

row,Structure (SMILES),inhibition [%]
1,CCOc1ccc(-c2nc(N)ncc2Oc2ccc(OC)cc2)c(O)c1,1.63
2,CCOc1ccc(CN2CCN(Cc3cccc4c3OCO4)CC2CCO)cc1 (stereo not given),5.32
3,CC(OC(=O)c1ccc(Cl)c(S(=O)(=O)Nc2ccc(F)cc2)c1)C(=O)NC(N)=O (stereo not given),-1.89
4,CCn1c(NN=O)nc2ccccc21,3.63
5,CC(=O)C1=C(C)NC(=O)NC1c1cccs1 (stereo not given),-8.1
6,COc1cc(/C=C(\C#N)c2ccccn2)ccc1OCC(=O)Nc1ccc(Br)cc1,-1.03
7,C#CC1(NC(=O)NC(C)(C)C)CCCCC1,2.25
8,COc1ccccc1NC(=O)COC(=O)c1cnc(C)cn1,0.5
9,CCc1cc(C(c2cccc(OC)c2)N2CCOCC2)c(NC(=O)c2ccccc2)s1 (stereo not given),2.32
10,CCOC(=O)C1(CC/C(C)=N\NC(N)=O)CC(C)(C)OC1=O (stereo not given),-7.16
11,Cc1nnc(C)n1/N=C/c1cccc(Oc2ccccc2)c1,5.69
12,COC(=O)c1ccsc1NC(=O)C1=COCCO1,2.57
13,O=C(NCc1ccccc1)C(=O)Nc1nc(C23CC4CC(CC(C4)C2)C3)cs1,6.64
14,CNc1nc(C23CC4CC(CC(C4)C2)C3)cs1,2.54
15,CCn1c(SCC(=O)Nc2ccccc2C(=O)OC)nnc1-c1cccc(C)c1,-2.01
16,O=C(Nc1nc2ccccc2n1CCN1CCCC1)C1CCCCC1,-3.71
17,CN(C)CCCn1c(NC(=O)C2CCCCC2)nc2ccccc21,3.22
18,O=C(Nc1nc2ccccc2n1CCN1CCCCC1)C1CCCCC1,4.2
19,CCCCn1c(NC(=S)Nc2ccccc2)nc2ccccc21,9.5
20,O=C(Cc1ccccc1)Nc1cccc(N2CCCC2)c1,2.44
21,Cc1nnc(NN)n(N)c1=O,-3.11
22,CCCCOc1ccc(C(=O)N/C(=C/C=C/c2ccccc2)C(=O)O)cc1,-8.39
23,O=C(N/C(=C/C=C\c1ccccc1)C(=O)N1CCOCC1)c1ccc(Br)cc1,64.4
24,CCC(=O)Nc1ccc(NC(=S)NC(=O)c2cc3ccccc3o2)cc1,15.4

row,Structure (SMILES),inhibition [%]
1,Cc1ccc(S(=O)(=O)NCC(=O)N(CC(=O)NCC2CCCO2)Cc2ccco2)cc1 (stereo not given),11.1
2,O=[N+]([O-])c1cc(Cl)ccc1N1CCOCC1,-3.75
3,O=C(Nc1ccccc1N1CCOCC1)c1ccc(N2CCOCC2)c([N+](=O)[O-])c1,6.98
4,Cc1ccc(OC(=O)c2ccc(N3CCOCC3)c([N+](=O)[O-])c2)cc1,54.1
5,COc1ccc(C(=O)c2ccc(N3CCOCC3)c([N+](=O)[O-])c2)cc1,-2.74
6,O=C(OCC(=O)N1CCOCC1)c1ccc(N2CCOCC2)c([N+](=O)[O-])c1,-0.57
7,O=C(O)c1ccccc1C(=O)c1ccc(N2CCOCC2)c([N+](=O)[O-])c1,3.64
8,Cc1sc(NC(=O)CSc2nnc(-c3ccccc3)o2)c(C#N)c1C,-2.26
9,CCOc1ccc(NC(=O)CC2SC(N)=NC2=O)c([N+](=O)[O-])c1 (stereo not given),2.3
10,COC(=O)c1ccc(NC(=O)CN2C(=O)C3C4C=CC(C4)C3C2=O)cc1 (stereo not given),1.35
11,O=C(CCNc1cc(Cl)cc(Cl)c1)c1cccs1,74.2
12,COc1ccc(C(=O)CNc2ccccc2CO)cc1,-0.7
13,COc1ccc(C(=O)CNc2ccccc2C#N)cc1,3.5
14,Cc1ccc(NCCC(=O)c2cccs2)cc1C,74.8
15,COc1ccc(C(=O)CCNc2cccc(Cl)c2)cc1,10.7
16,Cc1ccc(NC(=O)COC(=O)CCC(=O)c2cccs2)cc1,-6.9
17,CCCOc1ccc(C(=O)CCNc2ccc(C)c(Cl)c2)cc1,69.1
18,Cc1ccc(NC(=O)CCC(=O)c2cccs2)cc1,1.21
19,CCOc1ccc(-c2nn(-c3ccccc3)cc2/C=C2\SC(=S)N(Cc3ccco3)C2=O)cc1,-2.18
20,COc1ccccc1C1=NC(c2ccc(C)cc2)N=C1C (stereo not given),7.88
21,COc1ccc(N2C(=O)C3NN=C(C(=O)OCc4ccccc4)C3C2=O)cc1 (stereo not given),1.18
22,Cc1cccc(NC(=S)N(CCN(C)C)Cc2cc3cccc(C)c3[nH]c2=O)c1,12.2
23,CSC1=NC(C)(C)C=C(/C=C/c2ccc(Cl)cc2)N1,-4.38
24,Cc1c(C(=O)N2CCN(C)CC2)oc2ccc(S(=O)(=O)N3CCOCC3)cc12,-4.68

row,Structure (SMILES),inhibition [%]
1,Cc1cc(C(=O)NC(C)c2ccncc2)no1 (stereo not given),-9.57
2,CCn1c2c(c(C)cc1=O)C(=O)CC(C)(C)C2,-1.17
3,CC(=O)c1ccc(N2Cc3ccccc3C3(CCOCC3)C2=N)cc1,-1.43
4,COc1ccccc1CC(=O)NC1CCCc2ccccc21 (stereo not given),1.93
5,Cc1cc(Nc2ccc3c(c2)OCCO3)n2nc(C)nc2n1,1.27
6,CCOC(=O)C1=Nc2ccccc2/C1=C\c1c(O)n(C)c(=O)n(C)c1=O,-4.93
7,CCOC(=O)C(=O)Nc1ccccc1C(=O)OCC,-3.74
8,CC(=O)Nc1cc(C(F)(F)F)ccc1OCC1CCCO1 (stereo not given),4.74
9,Cc1ccc(-c2cc(C(F)(F)F)n3ncc(C(=O)N4CCCCC4c4cccnc4)c3n2)cc1 (stereo not given),9.06
10,COc1cccc(-c2cc(C(F)(F)F)n3nc(C(=O)N4CCCCC4c4cccnc4)cc3n2)c1 (stereo not given),-1.53
11,CCN1CCN(C(=S)Nc2ccsc2C(=O)OC)CC1,2.48
12,COc1ccc(CCNC(=O)COC(=O)COc2ccc(C#N)cc2)cc1,3.53
13,O=C(Nc1nnc(Cc2ccc(Cl)cc2)s1)c1cccs1,-8
14,O=C(Nc1nnc(Cc2ccccc2)s1)c1cccs1,-2.7
15,Cc1ccc(Cc2cnc(NC(=O)c3ccco3)s2)cc1,-0.28
16,O=C(Nc1nnc(CCc2ccccc2)s1)c1cccs1,-0.19
17,CCOC(=O)c1oc2cccc(O)c2c1CN1CCOCC1,1.91
18,CC(=N/O)/C(=N\O)c1ccc(C)o1,5.71
19,O=C1CC(N2CCN(Cc3ccc4c(c3)OCO4)CC2)C(=O)N1c1cccc2ccccc12 (stereo not given),-7.76
20,CCOC(=O)c1c(NC(=O)COC(=O)c2cc(OC)c(OC)cc2[N+](=O)[O-])sc(C)c1C,0.78
21,O=C(Nc1ccc(Cl)cc1)N1CCCC1,1.26
22,O=C(Nc1cccc(Cl)c1)N1CCCC1,-2.82
23,N#Cc1c(-c2ccc(Cl)cc2Cl)nc2n(c1=O)CCS2,-1.19
